Assay results: PubChem BioAssay (EPA / NIEHS)
Inconclusive results are not listed. The source made the active and inactive calls. Rule for the calls: active = hit-call score of the fitted dose curve at least 0.9, where 1 is the maximum; inconclusive = response in the unintended direction; inactive = score below 0.9.

Target: Oxysterols receptor LXR-alpha (Homo sapiens) (UniProt Q13133)
Experiment: ATG_LXRa_TRANS: Attagene TRANS-FACTORIAL HepG2 Assay for human Liver X Receptor alpha (LXRa) (AID 2282980)
Conditions: HepG2 Attagene TRANS reporter, LXRa transactivation
How it was run: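 Read-out: reporter transcript levels by RT-PCR plus capillary electrophoresis, fluorescence intensity. Transiently transfected HepG2, exogenous NR-GAL4 chimera, GAL4-UAS reporters; 24 h compound exposure. Activity = increase over DMSO negative control.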

Sequence of Oxysterols receptor LXR-alpha (Homo sapiens) (Q13133 whole entry, looked up): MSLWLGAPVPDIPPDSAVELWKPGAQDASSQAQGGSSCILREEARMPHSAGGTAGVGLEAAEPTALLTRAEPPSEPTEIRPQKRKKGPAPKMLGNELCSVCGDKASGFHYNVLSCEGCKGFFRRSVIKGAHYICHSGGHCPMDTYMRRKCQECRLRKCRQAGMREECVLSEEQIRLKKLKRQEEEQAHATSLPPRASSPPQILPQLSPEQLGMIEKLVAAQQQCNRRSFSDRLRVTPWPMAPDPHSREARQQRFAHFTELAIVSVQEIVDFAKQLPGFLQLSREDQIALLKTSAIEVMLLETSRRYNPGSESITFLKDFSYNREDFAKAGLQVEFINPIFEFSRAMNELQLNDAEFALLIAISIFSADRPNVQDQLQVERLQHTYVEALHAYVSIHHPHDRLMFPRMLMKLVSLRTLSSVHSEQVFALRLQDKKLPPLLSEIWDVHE

Compound	outcome
CCCCCCCCCCCC#N	inactive
O=C(NC(=O)c1c(F)cccc1F)Nc1ccc(Oc2ccc(C(F)(F)F)cc2Cl)cc1F	inactive
CC(=O)C=Cc1ccccc1	inactive
CCC(=O)c1ccc(Cl)cc1	inactive
Nc1ccccc1C(=O)Oc1ccc2ccccc2c1	inactive
CCCCOP(=O)(O)OCCCC	inactive
CC(O)CN(CC(C)O)CC(C)O (stereo not given)	inactive
Cc1ccc(C)c2ccccc12	inactive
[CH3][Sn]([Cl])([Cl])[Cl]	inactive
CCOC(=O)C1OC1(C)c1ccccc1 (stereo not given)	inactive
[Cl][Sb]([Cl])[Cl]	inactive
COc1ncc(F)c2nc(S(=O)(=O)Nc3c(F)cccc3F)nn12	inactive
C[C@]12CC[C@H]3[C@@H](CC[C@@]45O[C@@H]4C(O)=C(C#N)C[C@]35C)[C@@H]1CC[C@@H]2O	inactive
O=[N+]([O-])c1cc([N+](=O)[O-])c2ccccc2c1	inactive
CCCCCCCCCCCCCCCC[N+](C)(C)C	inactive

Target: Oxysterols receptor LXR-beta (Homo sapiens) (UniProt P55055)
Sequence (P55055 whole entry, looked up): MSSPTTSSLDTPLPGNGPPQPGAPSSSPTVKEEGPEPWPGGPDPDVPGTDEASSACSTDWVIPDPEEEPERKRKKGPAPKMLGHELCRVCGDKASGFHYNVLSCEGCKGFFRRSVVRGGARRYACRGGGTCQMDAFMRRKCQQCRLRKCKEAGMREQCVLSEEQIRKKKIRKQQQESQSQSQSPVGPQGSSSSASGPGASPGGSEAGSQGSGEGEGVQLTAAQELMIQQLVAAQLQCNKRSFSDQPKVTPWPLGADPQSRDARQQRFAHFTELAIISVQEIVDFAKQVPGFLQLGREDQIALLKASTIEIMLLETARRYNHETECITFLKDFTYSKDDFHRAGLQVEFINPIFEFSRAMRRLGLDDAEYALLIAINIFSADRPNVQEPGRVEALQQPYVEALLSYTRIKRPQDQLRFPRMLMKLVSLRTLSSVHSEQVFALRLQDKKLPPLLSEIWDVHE
Experiment: ATG_LXRb_TRANS: Attagene TRANS-FACTORIAL HepG2 Assay for human Liver X Receptor beta (LXRb) (AID 2282981)
Conditions: HepG2 Attagene TRANS GAL4-LXRb reporter, mRNA
How it was run: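 Cells: HepG2, transiently transfected with GAL4-UAS reporter units plus LXRb-Gal4 fusion. Treatment: 24 h. Detection: reporter mRNA by RT-PCR, 6-FAM labelling, HpaI digestion, capillary electrophoresis.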

Compound	outcome
O=C(NC(=O)c1c(F)cccc1F)Nc1ccc(Oc2ccc(C(F)(F)F)cc2Cl)cc1F	inactive
CC1CCCC1.[C-]#[O+].[C-]#[O+].[C-]#[O+].[Mn]	inactive
CCCCNP(N)(N)=S	inactive
CC(=O)C=Cc1ccccc1	inactive
CCC(=O)c1ccc(Cl)cc1	inactive
C=CC(=O)OC	inactive
CN(C)N	inactive
CN1C[C@H](C(=O)N[C@]2(C)O[C@@]3(O)[C@@H]4CCCN4C(=O)[C@H](Cc4ccccc4)N3C2=O)C=C2c3cccc4[nH]cc(c34)C[C@H]21	inactive
O=[N+]([O-])C=Cc1ccccc1	inactive
Nc1ccc(Cl)c(Cl)c1	inactive
CCCCOP(=O)(O)OCCCC	inactive
CC(O)CN(CC(C)O)CC(C)O (stereo not given)	inactive
Nc1cc(Cl)cc(Cl)c1	inactive
O=[N+]([O-])c1ccc(Cl)cc1	inactive
Cc1ccc(C)c2ccccc12	inactive
CC(=O)c1cc2c(cc1C)C(C)(C)C(C)CC2(C)C (stereo not given)	inactive
Nc1ccc(-c2ccc(N)c(N)c2)cc1N	inactive
c1cc(OCC2CO2)ccc1Cc1ccc(OCC2CO2)cc1 (stereo not given)	inactive
C=CC(=O)OCCCCOC(=O)C=C	inactive
c1ccc2c(c1)CCCC2	inactive
CCOC(=O)C1OC1(C)c1ccccc1 (stereo not given)	inactive
[Cl][Sb]([Cl])[Cl]	inactive
C[C@]12CC[C@H]3[C@@H](CC[C@@]45O[C@@H]4C(O)=C(C#N)C[C@]35C)[C@@H]1CC[C@@H]2O	inactive
O=[N+]([O-])c1cc([N+](=O)[O-])c2ccccc2c1	inactive

Target: Hepatocyte nuclear factor 4-alpha (Homo sapiens) (UniProt P41235)
Sequence (P41235 whole entry, looked up): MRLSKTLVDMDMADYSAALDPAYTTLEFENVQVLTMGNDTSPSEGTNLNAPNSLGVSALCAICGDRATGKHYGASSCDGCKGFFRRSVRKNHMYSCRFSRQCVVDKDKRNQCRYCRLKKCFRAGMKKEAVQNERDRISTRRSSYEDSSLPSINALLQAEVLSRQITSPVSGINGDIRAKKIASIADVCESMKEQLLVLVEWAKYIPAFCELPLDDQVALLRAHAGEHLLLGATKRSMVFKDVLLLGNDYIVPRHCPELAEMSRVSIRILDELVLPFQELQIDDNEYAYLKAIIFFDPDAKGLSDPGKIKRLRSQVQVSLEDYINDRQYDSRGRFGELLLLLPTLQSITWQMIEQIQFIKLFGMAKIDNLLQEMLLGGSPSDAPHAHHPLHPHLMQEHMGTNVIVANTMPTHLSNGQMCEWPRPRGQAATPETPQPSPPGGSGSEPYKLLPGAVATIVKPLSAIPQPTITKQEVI
Experiment: ATG_HNF4a_TRANS: Attagene TRANS-FACTORIAL HepG2 Assay for human Hepatocyte Nuclear Factor 4 alpha (HNF4a) (AID 2282982)
Conditions: HepG2 HNF4a transactivation reporter, mRNA readout
How it was run: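 Transfected HepG2 reporter cells are dosed for 24 h; reporter RNA is reverse-transcribed, amplified, fluorescently labelled and HpaI-digested before CE sizing. Positive-direction fit against DMSO.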

Compound	outcome	AC50
O=C(NC(=O)c1c(F)cccc1F)Nc1ccc(Oc2ccc(C(F)(F)F)cc2Cl)cc1F	inactive	
CC(=O)C=Cc1ccccc1	inactive	
CCC(=O)c1ccc(Cl)cc1	inactive	
O=[N+]([O-])C=Cc1ccccc1		47.5 µM (active)
Nc1cc(Cl)cc(Cl)c1	inactive	
COC(=O)COc1ccc(Cl)cc1Cl	inactive	
[CH3][Sn]([Cl])([Cl])[Cl]	inactive	
CC(=O)c1cc2c(cc1C)C(C)(C)C(C)CC2(C)C (stereo not given)	inactive	
Nc1ccc(-c2ccc(N)c(N)c2)cc1N	inactive	
c1ccc2c(c1)CCCC2	inactive	
COc1ncc(F)c2nc(S(=O)(=O)Nc3c(F)cccc3F)nn12	inactive	
C[C@]12CC[C@H]3[C@@H](CC[C@@]45O[C@@H]4C(O)=C(C#N)C[C@]35C)[C@@H]1CC[C@@H]2O	inactive	
O=C(O)C(Br)Br	inactive	
CCCCCCCCCCCCCCCC[N+](C)(C)C		27.6 µM (active)

Test system: not listed separately
Experiment: ATG_M_06_TRANS: Attagene TRANS-FACTORIAL HepG2 Assay for M06 Transcription Factor (Internal Marker) (AID 2282983)
Conditions: HepG2 Attagene TRANS M06 internal marker reporter
How it was run: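 After a 24 h chemical treatment of transfected HepG2, RNA underwent DNase I treatment, reverse transcription and reporter-specific PCR; labelled, HpaI-digested products were sized by capillary electrophoresis. Signal increase relative to DMSO defined activity.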

Compound	outcome
CCC(=O)c1ccc(Cl)cc1	inactive
Nc1ccccc1C(=O)Oc1ccc2ccccc2c1	inactive
C=CC(=O)OC	inactive
N#CCNCC#N	inactive
CN(C)N	inactive
O=[N+]([O-])C=Cc1ccccc1	inactive
Nc1ccc(Cl)c(Cl)c1	inactive
CCCCOP(=O)(O)OCCCC	inactive
[CH3][Sn]([Cl])([Cl])[Cl]	inactive
CC(=O)c1cc2c(cc1C)C(C)(C)C(C)CC2(C)C (stereo not given)	inactive
Nc1ccc(-c2ccc(N)c(N)c2)cc1N	inactive
c1cc(OCC2CO2)ccc1Cc1ccc(OCC2CO2)cc1 (stereo not given)	inactive
C=CC(=O)OCCCCOC(=O)C=C	inactive
[Cl][Sb]([Cl])[Cl]	inactive
CC(C)[C@@H](C(=O)O[C@@H](C#N)c1cccc(Oc2ccccc2)c1)c1ccc(Cl)cc1	inactive
C[C@]12CC[C@H]3[C@@H](CC[C@@]45O[C@@H]4C(O)=C(C#N)C[C@]35C)[C@@H]1CC[C@@H]2O	inactive
O=[N+]([O-])c1cc([N+](=O)[O-])c2ccccc2c1	inactive
C=CC(=O)OCCO	inactive
CCCCCCCCCCCCCCCC[N+](C)(C)C	inactive

Test system: not listed separately
Experiment: ATG_M_32_TRANS: Attagene TRANS-FACTORIAL HepG2 Assay for M32 Transcription Factor (Internal Marker) (AID 2282984);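 note: transcript level of a background control reporter unit measured by RT-PCR and capillary electrophoresis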
Conditions: HepG2 Attagene TRANS M32 internal marker reporter
How it was run: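 Using transiently transfected HepG2 cells exposed to test chemicals for 24 h, reporter transcripts are converted to labelled cDNA fragments and quantified by capillary electrophoresis. DMSO defines the activity baseline.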

Compound	outcome
CCCCCCCCCCCC#N	inactive
CC1CCCC1.[C-]#[O+].[C-]#[O+].[C-]#[O+].[Mn]	inactive
CCCCNP(N)(N)=S	inactive
CCC(=O)c1ccc(Cl)cc1	inactive
C=CC(=O)OC	inactive
CC(C)CCCCCCCOC(=O)c1ccccc1C(=O)OCCCCCCCC(C)C	inactive
N#CCNCC#N	inactive
CN(C)N	inactive
CN1C[C@H](C(=O)N[C@]2(C)O[C@@]3(O)[C@@H]4CCCN4C(=O)[C@H](Cc4ccccc4)N3C2=O)C=C2c3cccc4[nH]cc(c34)C[C@H]21	inactive
O=[N+]([O-])C=Cc1ccccc1	inactive
Nc1ccc(Cl)c(Cl)c1	inactive
CCCCOP(=O)(O)OCCCC	inactive
O=C(O)CCl	inactive
CC(O)CN(CC(C)O)CC(C)O (stereo not given)	inactive
Nc1cc(Cl)cc(Cl)c1	inactive
O=[N+]([O-])c1ccc(Cl)cc1	inactive
Cc1ccc(C)c2ccccc12	inactive
C=CCO	inactive
COC(=O)COc1ccc(Cl)cc1Cl	inactive
CC(=O)c1cc2c(cc1C)C(C)(C)C(C)CC2(C)C (stereo not given)	inactive
Nc1ccc(-c2ccc(N)c(N)c2)cc1N	inactive
c1cc(OCC2CO2)ccc1Cc1ccc(OCC2CO2)cc1 (stereo not given)	inactive
C=CC(=O)OCCCCOC(=O)C=C	inactive
c1ccc2c(c1)CCCC2	inactive
CCOC(=O)C1OC1(C)c1ccccc1 (stereo not given)	inactive
CC(C)[C@@H](C(=O)O[C@@H](C#N)c1cccc(Oc2ccccc2)c1)c1ccc(Cl)cc1	inactive
C[C@]12CC[C@H]3[C@@H](CC[C@@]45O[C@@H]4C(O)=C(C#N)C[C@]35C)[C@@H]1CC[C@@H]2O	inactive
CCCCCCCCCCCCCCCC[N+](C)(C)C	inactive
